Source: the supplement of paper PMC13380429

System: Vero E6 infected with SARS-CoV-2
Assay: inhibition of SARS-CoV-2 cytopathic effect; higher = more antiviral protection, active = above 15
Details: 48 h

Measured: inhibition of SARS-CoV-2 cytopathic effect

Clc1ccc(C(Cn2ccnc2)OCc2ccc(Sc3ccccc3)cc2)c(Cl)c1 (stereo not given) [fenticonazole]
inactive: 1 nM -3.37% | 8.33 nM 3.19% | 100 nM 0.76% | 833.33 nM 0.19% | 10000 nM 2.21%

CCCCCCCCCCCCCC(=O)OC(C)C [isopropyl-myristate]
inactive: 1 nM 0.54% | 8.33 nM 0.41% | 100 nM 2.06% | 833.33 nM 1.1% | 10000 nM -0.15%

CCCC(=O)Nc1ccc(OCC(O)CNC(C)C)c(C(C)=O)c1 (stereo not given) [acebutolol]
inactive: 1 nM 4.4% | 8.33 nM 2.88% | 100 nM 3.43% | 833.33 nM -2.09% | 10000 nM 3.92%

C[C@@H](O)[C@H]1C(=O)N2C(C(=O)O)=C([C@H]3CCCO3)S[C@H]12 [faropenem]
inactive: 1 nM -0.32% | 8.33 nM -0.11% | 100 nM 1.66% | 833.33 nM 0.92% | 10000 nM 1.61%

C[C@]12CC[C@@H]3c4ccc(O)cc4CC[C@H]3[C@@H]1CC[C@@H]2OC(=O)CCC1CCCC1 [estradiol-cypionate]
inactive: 1 nM -1.71% | 8.33 nM -1.36% | 100 nM -3.51% | 833.33 nM 1.21% | 10000 nM 1.69%

O=c1c2ccccc2nc2n1CCc1c-2[nH]c2ccccc12 [rutaecarpine]
inactive: 1 nM -1.97% | 8.33 nM 0.36% | 100 nM -0.87% | 833.33 nM 0.6% | 10000 nM -0.59%

c1ccc(C(NCCNC(c2ccccc2)c2ccccc2)c2ccccc2)cc1
inactive: 1 nM -3.48% | 8.33 nM -3.4% | 100 nM 3.81% | 833.33 nM 2.97% | 10000 nM -0.01%

O=C(O)c1cc(O)c2ccc(Cl)cc2n1 [7-chlorokynurenic-acid]
inactive: 1 nM 1.64% | 8.33 nM 1.28% | 100 nM 1.02% | 833.33 nM 1.24% | 10000 nM 1.89%

N#Cc1ccc(N2CCN(C(=O)COc3ccc4[nH]cc(CCN)c4c3)CC2)cc1 [donitriptan]
inactive: 1 nM -0.48% | 8.33 nM -0.51% | 100 nM 0.51% | 833.33 nM -0.87% | 10000 nM 1.77%

CN1CCN(c2ccc3ccccc3n2)CC1 [N-methylquipazine]
inactive: 1 nM 0.97% | 8.33 nM -1.57% | 100 nM 0.41% | 833.33 nM -1.31% | 10000 nM -0.19%

Nc1ccncc1N [amifampridine]
inactive: 1 nM -1.81% | 8.33 nM -1.46% | 100 nM -2.67% | 833.33 nM -3.34% | 10000 nM -5.61%

CC(C)NCC(O)c1ccc([N+](=O)[O-])cc1 (stereo not given) [nifenalol]
inactive: 1 nM -3.06% | 8.33 nM 0.04% | 100 nM -1.08% | 833.33 nM 0.11% | 10000 nM -2.75%

CN(CCOc1ccc(CC2SC(=O)NC2=O)cc1)c1ccccn1 (stereo not given) [rosiglitazone]
inactive: 1 nM -1.76% | 8.33 nM -2.53% | 100 nM -4.45% | 833.33 nM -0.37% | 10000 nM 1.48%

CN(C)CCN1C(=O)c2cccc3cc(NC(N)=O)cc(c23)C1=O [unbs-5162]
inactive: 1 nM -0.12% | 8.33 nM 4.76% | 100 nM 2.53% | 833.33 nM 0.4% | 10000 nM -2.03%

Fc1ccc(C(OCCN2CCN(C/C=C/c3ccccc3)CC2)c2ccc(F)cc2)cc1
inactive: 1 nM 1.02% | 8.33 nM 1.01% | 100 nM 3.35% | 833.33 nM 1.4% | 10000 nM 0.32%

Cc1cnc(Nc2ccc(N3CCN(C)CC3)cc2)nc1Nc1cccc(S(=O)(=O)NC(C)(C)C)c1
inactive: 1 nM -0.35% | 8.33 nM -0.73% | 100 nM 0.51% | 833.33 nM -7.25% | 10000 nM -21.1%

CN(C)CCn1cc(S(=O)(=O)c2cccc(F)c2)c2cccnc21
inactive: 1 nM 5.3% | 8.33 nM 5.65% | 100 nM 1.09% | 833.33 nM -1.84% | 10000 nM -1.97%

Cc1ccc(-n2nc(C(C)(C)C)cc2NC(=O)Nc2ccc(OCCN3CCOCC3)c3ccccc23)cc1 [doramapimod]
inactive: 1 nM -2.22% | 8.33 nM 1.14% | 100 nM -0.73% | 833.33 nM 4.29% | 10000 nM 8.03%

C[S+]([O-])c1ccc(-c2nc(-c3ccc(F)cc3)c(-c3ccncc3)[nH]2)cc1 (stereo not given)
inactive: 1 nM -0.95% | 8.33 nM 1.29% | 100 nM -1.08% | 833.33 nM -1.33% | 10000 nM 4.9%

O=C1c2c(O)cccc2Cc2cccc(O)c21 [anthralin]
inactive: 1 nM -1.32% | 8.33 nM -2.05% | 100 nM 0.93% | 833.33 nM -2.71% | 10000 nM -1.19%

Nc1c(-c2cccc(C(F)(F)F)c2)nsc1C(=O)O [amflutizole]
inactive: 1 nM -1.13% | 8.33 nM 0.29% | 100 nM -1.28% | 833.33 nM 0.87% | 10000 nM 1.39%

COC(=O)c1cc(OC)c2c(c1-c1c(CO)cc(OC)c3c1OCO3)OCO2 [bicyclol]
inactive: 1 nM -2.07% | 8.33 nM 1.38% | 100 nM -0.88% | 833.33 nM -0.4% | 10000 nM -3.03%

CC1=C(C(=O)O)N2C(=O)[C@@H](NC(=O)[C@H](N)C3=CCC=CC3)[C@H]2SC1 [cephradine]
inactive: 1 nM 0.46% | 8.33 nM -1.94% | 100 nM -0.29% | 833.33 nM 0.485% | 10000 nM -2.73%

CN1CC[C@@]2(C)c3cc(O)ccc3N(C)[C@@H]12 [eseroline-(-)]
inactive: 1 nM 0.81% | 8.33 nM 0.96% | 100 nM 2.54% | 833.33 nM 3.07% | 10000 nM 6.49%
